Reference: PubChem BioAssay AID624417 (National Center for Advancing Translational Sciences (NCATS), 2012)
Out of some 410,000 compounds screened, about 6,400 (1.6%) were called active. Inconclusive results (about 20%) are left out. Calls come from the whole dose curve; as a rule, active = well fitted inhibition curve with a large enough effect; inconclusive = small, poorly fitted or top-dose-only effect; inactive = no such curve, though single readings can be large or run the other way. The list comes from a sample in which actives are over-represented; it also holds similar structures and randomly drawn compounds.

biological target: Glucagon-like peptide 1 receptor (Homo sapiens) (UniProt P43220); assay: qHTS of GLP-1 Receptor Inverse Agonists (Inhibition Mode); details: HEK293 GLP-1R CRE-luciferase, luminescence, 24 h, GLP-1R form is constitutively active; series mostly up to 38.3 µM; activity change, negative = inhibition: at the top concentration; note: nearly all actives have a fitted effect of over 55% in size
Sequence (P43220 whole entry, looked up): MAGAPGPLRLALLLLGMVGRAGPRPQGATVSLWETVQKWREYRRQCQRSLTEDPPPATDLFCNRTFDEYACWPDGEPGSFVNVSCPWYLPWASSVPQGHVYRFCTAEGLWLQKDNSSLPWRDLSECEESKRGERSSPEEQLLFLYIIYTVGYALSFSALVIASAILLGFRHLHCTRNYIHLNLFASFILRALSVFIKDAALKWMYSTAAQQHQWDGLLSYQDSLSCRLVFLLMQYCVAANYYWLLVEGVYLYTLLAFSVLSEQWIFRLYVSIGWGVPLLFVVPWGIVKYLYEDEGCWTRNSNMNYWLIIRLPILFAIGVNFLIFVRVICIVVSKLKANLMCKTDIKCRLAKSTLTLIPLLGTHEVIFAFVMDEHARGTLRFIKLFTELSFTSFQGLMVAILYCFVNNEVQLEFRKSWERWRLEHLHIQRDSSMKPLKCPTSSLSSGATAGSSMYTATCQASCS
In short: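 Stable HEK293 clone (constitutively active GLP-1R + cAMP-response luciferase); 200 cells/uL plated, 12 h pre-culture, compound 24 hr, 37 deg C/5% CO2; detection reagent 12 min RT; luminescence.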
% is set by controls: 0 for no effect and ±100 for the full control effect; potency is the fitted concentration of half-maximal effect.

Activity change, negative = inhibition, inactive:
Cc1ccc(NC(=O)COC(=O)CN2CCSC2=O)cc1F 4.88%
Cc1ccc(S(=O)(=O)NN=C2CC(C)(C)CC(=O)C2(C)C)cc1 -13.3%
CN(C)c1nc(Nc2ccc(Cl)c(Cl)c2)nc(N(C)C)n1 -36.4%
c1ccc(Cc2c(-c3ccco3)nc3c4ccccc4ccn23)cc1 -57%
CC(C)C1CC2=C(C(=O)OC(C)(C)O2)C(c2ccc(F)cc2)O1 (stereo not drawn) -19.2%
CC1(C(=O)Nc2cccnc2)Cc2c(-c3ccccc3)ccnc2O1 (stereo not drawn) 1.75%
C[C@H]1NS(=O)(=O)c2cc(Cl)ccc2O[C@@H]1c1ccccc1 -13.6%
Cc1c(NC(=O)CSc2nnc(-c3cccnc3)n2N)c(=O)n(-c2ccccc2)n1C 2.18%
Cc1ccc(NC(=O)Cn2sc3ccccc3c2=O)cc1 -7.13%
CSc1ncnc2c1ncn2CCCNCc1ccco1 14.9%
COC(=O)c1ccc(CN2C(=O)C(Cc3ccccc3)ON=C2c2ncccc2C)o1 (stereo not drawn) 23.9%
Cc1sc2ncnc(N3CCC(C(=O)Nc4nc5ccc(Cl)cc5s4)CC3)c2c1C 12.3%
CC1(C(=O)NS(=O)(=O)C2CC2)CCCN(C(=O)CSc2ccccc2)C1 (stereo not drawn) 19.1%
CCCCc1ccc(S(=O)(=O)NC(=O)C2(C)CCN2C(=O)c2c(C)noc2C)cc1 (stereo not drawn) 20.7%
COC(=O)NC1(C(F)(F)F)NC(=O)N(C2CCCCC2)C1=O (stereo not drawn) 0.304%
Cc1cccnc1NC(=O)c1cccc(S(=O)(=O)N2CCN(c3ccc(F)cc3)CC2)c1 -19.3%
O=C(Nc1ccc(N2CCOCC2)cc1)c1cccc2c(-c3ccc(F)c(F)c3)coc12 6.21%
CC(C)C1CCN(C(=O)C2CCC(=O)N(C3CCCCCC3)C2)CC1 (stereo not drawn) 4.55%
Cc1nccn1-c1ccc(NC(=O)[C@H]2O[C@@H](n3cnc4c(N)ncnc43)[C@H](O)[C@@H]2O)cc1 32.2%
CC(=O)N1C[C@@H](CO)[C@@H](N(C)C(=O)c2ccco2)C[C@H]1c1ccccc1 17.5%
CC1(C(=O)NCc2ccc3c(c2)OCO3)CCN1C(=O)Cc1cccs1 (stereo not drawn) 13.1%
CCc1nc2ccc(C(=O)NCCNC(C)=O)cn2c1N(CC)Cc1cccc(Br)c1 25.7%
COCCCNC(=O)c1ccc(-c2c(C)noc2C)c2ccoc12 -5.17%
CCc1c(N=O)c(-c2ccccc2)n(O)[n+]1[O-] 15.7%
CCOC1=C2CN(S(=O)(=O)c3ccc(C)cc3)[C@H](c3cccs3)C[C@H]2[C@H]2C(=O)N(c3ccccc3)C(=O)[C@H]2C1 19.3%
Cc1cccc(N2CCN(C(=O)c3cccc(N4C(=O)C5C6C=CC(C6)C5C4=O)c3)CC2)c1C (stereo not drawn) 1.97%
CCN(CC)CCCNC(=O)c1ccc2c(=O)n(Cc3ccc4c(c3)OCO4)c(=S)[nH]c2c1 -18.1% [at 7.66 µM]
CCC(Oc1ccccc1)C(=O)OCC(=O)Nc1c(C)nn(-c2ccccc2)c1C (stereo not drawn) 0.193%
c1ccc2c(CNn3cnnc3)cccc2c1 30.1%
COc1ccccc1C(=O)NC(=S)NC12CC3CC(CC(C3)C1)C2 -32.2%
Cc1ccccc1CN1C(=O)CSCC1(C)C(=O)Nc1c(C)cccc1C (stereo not drawn) 8.92%
Brc1ccc2nc(-c3ccccc3)c(Cc3ccccc3)n2c1 -4.19%
Cc1cc2oc(C(=O)N(Cc3ccc(Cl)cc3)Cc3ccco3)c(C)c2cc1Cl 6.07%
Cc1cc(-c2ccccc2)n2nc(C)c(-c3ccccc3)c2n1 -1.84%
Cn1nccc1C(=O)NC1CCCc2c1cnn2-c1ccc(F)cc1F (stereo not drawn) 10%
O=C(/C=C/c1ccc(F)cc1)Nc1cccc(S(=O)(=O)Nc2cccc(C(F)(F)F)c2)c1 -16.8%
CC(C)(C)NC(=O)Cn1nnc(-c2ccccc2Cl)n1 5.53%
CCOC(=O)c1c(NC(=O)COC(=O)c2ccc(S(=O)(=O)C(F)F)cc2)sc(C(=O)N(C)C)c1C 12.2%
CCCc1c(-c2ccccc2F)ncn1Cc1ccccc1OC -29.9%
O=C(NCCc1csc(-c2ccccc2)n1)c1ccccc1F -18.6%

Potency, active:
O=C(NCCC1=CCCCC1)C1CCN(Cc2cnn(-c3ccccc3)c2-n2cccc2)CC1 4.47 µM
Cc1noc(C)c1CSCC(=O)Nc1nc2ccc(Oc3ccccc3)cc2s1 7.94 µM
COc1ccccc1C(=O)Nc1ccc(C)c(S(=O)(=O)N2CCCCC2)c1 14.1 µM
CCc1cccc(NC(=O)CCCN2C(=O)C(c3ccccc3)Oc3cccnc32)c1 (stereo not drawn) 7.94 µM
CCCN(CC1COc2ccccc2O1)C(=S)Nc1ccc(C)cc1 (stereo not drawn) 11.2 µM
COc1cc(Nc2nc(-c3ccc(OC)c(OC)c3)nc3ccccc23)cc(OC)c1 11.2 µM
CC(C)(C)OC(=O)N[C@H](C(=O)OC(C)(C)C)c1ccc(Br)cc1 10 µM
c1ccc2cc3c(NCCN4CCOCC4)ccnc3cc2c1 10 µM
